The campaign covered roughly 290,000 compounds. About 3,000 (1%) were called active. This is one part of a sample in which actives are shown more often than they occur. Cut-off read from the data, not from the text of the source: active = inhibition mostly above about 36% (no sharp cut-off); inactive = mostly below about 34%.
Assay: NOD1 signaling inhibitors, primary screen, cell-based, luminescence, uHTS (AID 1578);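 note: HEK-293T reporter cells stimulated with the NOD1 agonist gamma-tri-DAP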
Conditions: NOD1-driven NF-kB luciferase reporter cells, at 4 µM, stronger effect = higher value

inhibition, inactive:
CN(CCCCCCCCC(=O)/C=N/O)Cc1ccccc1 -3.1%
O=C(CSc1ncnc2c1oc1ccccc12)NCc1ccc(F)cc1 19.3%
CC(SCC(=O)O)c1nc2ccccc2[nH]1 (stereo not drawn) 10.8%
O=S(=O)(NC1CCCC1)c1ccc(Br)s1 -14%
O=C(CN1C(=O)CCSc2ccc(S(=O)(=O)N3CCCC3)cc21)Nc1ccccc1Cl -4.7%
Cc1cc(/C=N/Nc2nc(N)ncc2[N+](=O)[O-])c(C)n1-c1cccc(C(F)(F)F)c1 -14.7%
COCCC(=O)NC1CCCc2c1cnn2-c1cccc(C)c1C (stereo not drawn) -25.1%
COc1cccc(NC(=O)C2CCN(S(=O)(=O)c3ccc4c(c3)CC(C)N4C(C)=O)CC2)c1 (stereo not drawn) -22.9%
COc1cc(OC)cc(C(=O)Nc2cccc(NC(=O)c3ccccc3)c2)c1 2.4%
Cc1ccc(NC(=O)c2ccc(CN3CCc4ccccc4C3)cc2)cc1 42.4%
Cc1csc(=S)n1-c1ccccc1 5.1%
Cc1cc(Br)c(S(=O)(=O)NCc2ccncc2)cc1C 26%
Cc1ccc(S(=O)(=O)N2CCOCC2)cc1C(=O)Nc1c(C)n(C)n(-c2ccccc2)c1=O -23.2%
CCN(CC)Cc1c(C(=O)N/N=C/c2ccc(OCc3ccccc3C)cc2)nnn1-c1nonc1N -6.7%
O=C(O)c1ccc(Sc2nnnn2-c2ccccc2)c([N+](=O)[O-])c1 -15.3%
COc1ccc(/C=C/C(=O)Oc2ccc(C)cc2)cc1 -12.4%
CCCCCc1c(C)c(C#N)c2nc3ccccc3n2c1-n1ccnc1C 15.8%
CN1C(=O)N(C)c2ccc(C=O)c3cccc1c23 -32.8%
CCc1cccc(NC(=O)c2sc3nc4n(c(=O)c3c2C)CCC4)c1 -29.9%
O=C1CSc2ccc(S(=O)(=O)CCC(=O)NC3CCCCC3)cc2N1 -26.4%
Cc1noc(C)c1S(=O)(=O)N1CCCC(C(=O)NCCc2ccccc2)C1 (stereo not drawn) -28.4%
O=C(COC(=O)c1ccccc1C(=O)c1ccccc1)Nc1ccc(SC(F)F)cc1 7.1%
O=C(NNC(=O)C12CC3CC(CC(C3)C1)C2)c1cnccn1 -14.6%
CCC(CC)c1nnc(NC(=O)c2ccc(N3CCCC3=O)cc2)s1 -14.4%
CN(C)/C=C1\N=C(c2cccnc2Oc2ccc(Cl)cc2)OC1=O -11.9%
C=CCn1c(C)cc(C2=NNC(=NCc3ccccc3)SC2)c1C -61.6%
COc1cc(/C=N/NC(=O)c2cnn3c(C)cc(-c4ccccc4)nc23)ccc1O 46.9%
Cc1ccc(O)c(C(CC(=O)NCc2ccco2)c2ccccc2)c1 (stereo not drawn) -21.1%
Cc1nnc(NC(=O)C2CCCN(S(=O)(=O)Cc3ccccc3)C2)s1 (stereo not drawn) -8.7%
Cn1nc([N+](=O)[O-])c(C(C#N)c2ccccn2)c(Cl)c1=O (stereo not drawn) -21.4%
CC1CCN(c2ncnc3c2cnn3-c2ccccc2)CC1 -77.4%
Cc1cccc(C)c1NC(=O)COn1nnc2ccc(C(F)(F)F)cc21 -17.2%
CCOC(=O)c1cc(C(=O)c2cc(Br)ccc2O)coc1=N -15.1%
Cc1ccc(NC(=O)CCC(=O)OCC(=O)c2ccc(Oc3ccc([N+](=O)[O-])cc3)cc2)cc1C -7%
CCOC(=O)c1ccc(NC(=O)CN2C(=O)C(CC)SC(CC)C2=O)cc1 (stereo not drawn) -15.5%
COc1ccc(CNC(=O)c2ccc3ccccc3n2)cc1 -33.9%
CCn1c(SCC(=O)N/N=C(\C)c2ccncc2)nnc1-c1ccc(C)cc1 -7.3%
O=C(Nc1ccc(Br)cc1)c1cccc(N2C(=O)C3C4CCC(C4)C3C2=O)c1 (stereo not drawn) 11.1%
Cc1ccc(NNC(=O)CCc2ccccc2)c(C)c1 -5%
O=C(Nc1ccccc1NC(=O)c1ccc(F)cc1)c1ccc(F)cc1 5.1%
Cc1cc2c(c(=O)n1Cc1cccnc1)C(c1cccs1)C(C#N)=C(N)O2 (stereo not drawn) 7%
COc1ccc(CCN2CC(C(=O)NC3CCCCC3)CC2=O)cc1OC (stereo not drawn) -2%
Cc1c(C(C)(C)C)s/c(=N/S(=O)(=O)c2ccccc2)n1C 3%
CCOC(=O)C1(Cc2ccccc2)CCN(Cc2ccc(C)s2)CC1 -14.9%
CCNc1nc(Oc2ccc(C(=O)OC)cc2)nc(N(C)C)n1 -15.3%
O=c1cc(N2CCN(c3ccccc3)CC2)[nH]c(=O)n1-c1ccccc1 -19.3%
Cc1cccc(-n2ncc3c2CCCC3NC(=O)c2ccc[n+]([O-])c2)c1C (stereo not drawn) -3.9%
Cc1cc2cc(CCNC(=O)c3cccc([N+](=O)[O-])c3)c(=O)[nH]c2cc1C 3.3%
COc1ccccc1NS(=O)(=O)c1cc(NC(=O)c2cc3ccccc3oc2=O)ccc1C 42.3%
Cc1nc(Cl)c(C(=O)NCc2ccccc2)c(C)c1[N+](=O)[O-] -6.1%
COc1ccc(/C=N\NC(=O)c2ccccc2F)cc1COc1ccc(F)cc1F 31.2%
CCc1nnc(NC(=O)CCC(=O)NC2CCCc3ccccc32)s1 (stereo not drawn) -15.7%
O=C(c1cc(-c2ccccc2)n[nH]1)N1CCc2c([nH]c3ccccc23)C1c1ccccn1 (stereo not drawn) -14.3%
O=C(NC(=O)N1CCCCC1)c1ccccc1 -30.9%
COc1cc(/C=N/c2oc(-c3ccccc3)cc2C#N)ccc1O -15.3%
CCn1cc(/C=N/NC(=O)c2cc3c(ccc4ccccc43)o2)c2ccccc21 32%
COC(=O)[C@@]1(Cc2ccc(F)cc2)[C@@H]2[C@@H](CC(=O)[C@H]2CC(=O)C(=O)N(C)C)CN1C(=O)c1ccccc1 -29.5%
Cc1noc(C)c1CSc1cc(C)c2ccccc2n1 -32.2%
COc1cccc(NC(=O)c2ccc(NC(=O)C(C)(C)C)cc2)c1 -63%
Cc1ccc(S(=O)(=O)n2cc(-c3ccccc3)c(N)n2)cc1 -4.9%
O=C(O)Cc1ccc(O)c(O)c1 -0.7%
O=C(N[C@@H]1CCC(=O)N(CC[C@H](Oc2ccccc2)c2ccccc2)CC1)OCc1ccccc1 53.8%
Cc1ccc(S(=O)(=O)NC(CC(=O)O)c2cccs2)cc1 (stereo not drawn) -21.8%
CC(C)(C)CC(=O)Nc1cc(S(=O)(=O)N2CCCCCC2)ccc1Cl -3.6%
CCC(=O)NNC(=O)CCC(=O)Nc1ccc(C)cc1C -21.4%
COc1ccc(/C=N/NC(=O)C2C(C=C(Cl)Cl)C2(C)C)c(OC)c1 (stereo not drawn) -24.6%
COc1cccc(CNC(=O)COc2ccc(C(=O)c3ccccc3)cc2)c1 4%
CC(=O)c1c(C)n(-c2cccc(Cl)c2)c2ccc(O)cc12 -4.6%
Cc1cc(C(=O)COC(=O)c2ccc(O)cc2)c(C)n1Cc1ccco1 -37.3%
COc1ccc(C(=O)C(OC(=O)CNC(=O)c2ccco2)c2ccccc2)cc1 (stereo not drawn) -7.7%
Cc1cccc(-n2ncc3c(N(C)Cc4ccccc4)ncnc32)c1 2.1%
Cc1csc(NC(=O)CSc2nc(C(C)C)nc3ccccc23)n1 12.9%
Cc1nnc(N/N=C/C(C)c2ccccc2)[nH]c1=O (stereo not drawn) -10%
O=c1c2ccccc2cnn1-c1ccc(Cl)nn1 -19%
CC(C)COc1ccc(/C(O)=C2/C(=O)C(=O)N(CCN(C)C)C2c2ccncc2)cc1 (stereo not drawn) -0.8%
CC(=O)c1cccc(NC(=S)Nc2ccn(Cc3cccc4ccccc34)n2)c1 -5.1%
CCC(=O)Nc1c2c(nn1-c1ccccc1)CSC2 -26%
c1ccc(CCn2nnnc2C(c2cccs2)N2CCN(Cc3ccc4c(c3)OCO4)CC2)cc1 (stereo not drawn) -12.4%
COc1ccc(C(=O)Nn2c(SCC(=O)NC3CCCC3)nc3ccccc3c2=O)cc1 12.9%

inhibition, active:
COc1ccc(C2=NN(c3ccccc3)C(c3cccs3)C2)cc1 (stereo not drawn) 46.8%
c1ccc(CCNc2ncnc3ccccc23)cc1 71.7%
CN(C(=O)COc1ccccc1)c1nnc(C23CC4CC(CC(C4)C2)C3)s1 104%
C=C1C(=O)C=C2CN(C(=O)c3ccccc3)[C@@](Cc3ccc(F)cc3)(C(=O)OC)[C@@H]12 98.5%
COC(=O)c1nn(-c2ccc3c(c2)CCN3C(C)=O)cc1O 78.5%
O=C(c1ccc(Cl)cc1)N1CCCCC(Sc2nnc(-c3ccc4c(c3)OCO4)o2)C1=O (stereo not drawn) 57.8%
O=C(O)c1ccc2c(=O)n3c(nc2c1)/C(=C/c1ccc(F)cc1)CC3 33.3%
Cc1ccc(NC(=O)c2cncc(Br)c2)c(O)c1 66%
O=C(Nc1cccc([N+](=O)[O-])c1)C12CC3CC(C1)CC(n1cnc([N+](=O)[O-])n1)(C3)C2 92.1%
Cc1ccc(-c2nn(CC(=O)NCc3cc(-c4nn(C)c(=O)c5ccccc45)ccc3C)c(=O)c3ccccc23)cc1 93.8%
CCOc1cc(/C=C2\C(=O)ON=C2c2ccccc2)cc(Br)c1O 39.5%
C=CCn1c(C)cc(C2=NNC(=NCC)SC2)c1C 103%
CCOC(=O)Cc1ccc(NC(=O)c2ccc(C(C)(C)C)cc2)cc1 69.9%
O=C(NC(=S)Nc1cccc2cnccc12)c1ccccc1 80.9%

Source: PubChem BioAssay AID1578 (Sanford-Burnham Center for Chemical Genomics, 2009)
